# SENP6 block: SENP6 protease inhibitors, primary screen, biochemical, luminescence, uHTS; Sentrin-specific protease 6 (Homo sapiens), Q9GZR1; Recombinant SENP6 catalytic domain, aminoluciferin luminescence; inhibition, % at 10 µM; actives 1.8% (n = 330,000);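 active means inhibition above about 50% at the single tested dose, limit read from the data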;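 further: plate controls were DMSO wells with enzyme for no effect and DMSO wells lacking enzyme for full effect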
# Target sequence (Q9GZR1 628-1112 limits assumed): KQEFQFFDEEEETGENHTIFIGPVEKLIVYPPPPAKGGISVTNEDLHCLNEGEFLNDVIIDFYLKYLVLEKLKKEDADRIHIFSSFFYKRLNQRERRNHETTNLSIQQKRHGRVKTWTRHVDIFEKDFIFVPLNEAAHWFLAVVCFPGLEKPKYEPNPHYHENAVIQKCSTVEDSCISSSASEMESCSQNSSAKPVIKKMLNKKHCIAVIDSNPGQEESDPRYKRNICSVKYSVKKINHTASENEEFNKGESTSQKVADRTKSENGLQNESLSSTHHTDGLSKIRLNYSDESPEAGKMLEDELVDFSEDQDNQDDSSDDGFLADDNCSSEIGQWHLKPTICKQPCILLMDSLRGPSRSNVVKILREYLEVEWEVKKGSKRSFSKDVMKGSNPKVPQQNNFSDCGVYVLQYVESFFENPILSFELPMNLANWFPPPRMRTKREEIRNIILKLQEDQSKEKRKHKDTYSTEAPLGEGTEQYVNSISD
# SENP8 block-1: human SENP8 protease inhibitors, primary screen, biochemical, fluorescence, Nedd8 protein substrate, uHTS; recombinant SENP8; inhibition, % at 20 µM; actives 0.64% (n = 360,000); AID 602440, 2012; in the data active means inhibition mostly above about 40%, no sharp cut-off; inactive means mostly below about 27%
# SENP8 block-2: SENP8 protease inhibitors, primary screen, biochemical, luminescence; actives 1.2% (n = 330,000); inhibition, % at 10 µM; purified SENP8, Z-RLRGG-aminoluciferin cleavage; in the data active means inhibition above about 50%
# SENP7 block: SENP7 protease inhibitors, primary screen, biochemical, luminescence, uHTS. Sentrin-specific protease 7 (Homo sapiens), Q9BQF6. recombinant SENP7, Z-RLRGG-aminoluciferin luminescence, 40 min. inhibition, % at 5 µM. actives 1.5% (n = 330,000). AID 434973, 2010;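 active means inhibition above about 50% at the single test dose, limit read from the data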;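 further: plate controls were DMSO with enzyme for no effect and no enzyme buffer wells for full effect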
# HSP90 inh: HSP90 inhibitors, primary screen, cell lysate, luminescence | Heat shock protein HSP 90 (rabbit reticulocyte lysate; luciferase refolding) | Rabbit reticulocyte lysate, luciferase refolding luminescence, 3 h | inhibition, % at 5.6 µM | actives 0.91% (n = 290,000) | AID 1789, 2009;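 active means inhibition above the screen-wide mean plus 3 SD, computed separately per campaign, cut at about 16% in these data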;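 further: 0% = DMSO wells and 100% = 60 µM geldanamycin wells; inhibitors lower the luminescence because luciferase stays unfolded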
# SENP8 conf: SENP8 protease inhibitors, retest, confirmation, biochemical, luminescence, single concentration. inhibition, % at 12.5 µM. AID 488912, 2010. shares compounds with SENP7 block. Recombinant SENP8, Z-RLRGG-aminoluciferin luminescence, 60 min. actives 40% (n = 6,200);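 active means mean inhibition across replicates above about 50%, limit read from the data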
# SENP6 conf: SENP6 protease inhibitors, confirmation, biochemical, luminescence, single concentration; shares compounds with SENP7 block; recombinant SENP6, Z-RLRGG-aminoluciferin luminescence; inhibition, % at 12.5 µM; actives 58% (n = 6,200); AID 488915, 2010
# SENP7 confirm: SENP7 protease inhibitors, retest, confirmation, biochemical, luminescence, single concentration; shares compounds with SENP7 block; recombinant SENP7, Z-RLRGG-aminoluciferin luminescence, 40 min; inhibition, % at 12.5 µM; actives 69% (n = 6,200); AID 488917, 2010
# Casp3 SENP sel: caspase-3 protease inhibitors, confirmation, selectivity assay for SENP inhibitor project, biochemical, single concentration | inhibition, % at 12.5 µM | AID 488918, 2010 | purified caspase-3, Z-DEVD-aminoluciferin luminescence, 60 min | shares compounds with SENP7 block | actives 60% (n = 6,200);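 active means mean inhibition above about 50%, limit read from the data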;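 further: plate controls were enzyme with DMSO for no effect and wells without caspase-3 for full effect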
# SENP luc ctr: counter-screen for SENP inhibitors: luminescence interference; shares compounds with SENP7 block; Pre-incubated SENP8/Z-RLRGG-aminoluciferin, luciferase luminescence interference; inhibition, % at 12.5 µM; actives 39% (n = 6,200); AID 488919;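 active means mean inhibition above about 50% when retested at one dose, limit read from the data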;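 further: plate controls were DMSO wells with completed reaction for no effect and substrate without enzyme for full effect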
# An asterisk follows results filed as active; / = no result shown. Compounds with a hit are over-represented: about 2.8% of the library has one in this group of screens.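 How the source made its calls, unless noted: active means mean inhibition above about 50% in the one-dose retest (limit read from the data); inactive means the rest.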
SMILES,SENP6 block,SENP8 block-1,SENP8 block-2,SENP7 block,HSP90 inh,SENP8 conf,SENP6 conf,SENP7 confirm,Casp3 SENP sel,SENP luc ctr
O=C(Nc1ccccc1)c1ccc(-c2ccccc2Cl)o1,66*,12,21,60*,-1,5,24,82*,38,1
O=C(Nc1scc(-c2ccc(F)cc2)c1C(=O)O)c1ccco1,86*,-114,71*,46,-1,-6,77*,93*,87*,81*
COc1ccc(/C(N)=N/OC(=O)CCC2CCCC2)cc1OC,-9,0,-7,-2,0,/,/,/,/,/
CCCCc1ccc(NC(=O)c2cnccn2)cc1,85*,19,85*,92*,17*,92*,95*,101*,86*,58*
O=C(/C=C/Nc1ccc(F)c(Cl)c1)c1ccccc1,71*,-189,34,65*,1,19,40,87*,58*,17
COc1ccccc1-c1nnc(-c2ccc(C)cc2)o1,55*,-40,30,55*,/,50*,48,74*,54*,56*
COc1ccc(N=C2C(=Nc3ccc(OC)cc3)N(c3ccc(OC)cc3)C(=S)N2C(=O)c2ccc(OC)cc2)cc1,-3,20,2,6,0,/,/,/,/,/
S=C(Nc1ccccn1)c1ccccn1,1,14,68*,84*,3,53*,76*,94*,86*,42
O=C(CSc1nc2ccccc2o1)c1ccccc1,67*,12,46,71*,-3,68*,69*,85*,61*,62*
Clc1ccc(-c2nnc(SCc3nc4ccccc4[nH]3)o2)c(Cl)c1,-7,8,0,2,0,/,/,/,/,/
O=C(CSc1nc2ccc(NC(=O)CSc3nnnn3-c3ccccc3)cc2s1)Nc1ccccc1,-10,-7,-5,-1,3,/,/,/,/,/
O=C(NC1CCCCC1)N1CCN(c2ccccc2)CC1,-7,10,-2,8,4,/,/,/,/,/
COc1cc(OC)c(C(=O)O/N=C(\N)c2cccc(C)c2)cc1OC,-10,-12,1,1,-5,/,/,/,/,/
O=C(CCCC(=O)c1ccc(O)cc1)c1ccc(O)cc1,93*,16,89*,74*,/,92*,92*,101*,92*,92*
CSc1nc2nc(-c3ccccc3)cc(=O)n2[nH]1,53*,19,11,9,-1,27,22,64*,75*,50*
CN1CCN(c2ccc(-c3cccc(NC(=O)COc4ccc(Cl)cc4Cl)c3)nn2)CC1,31,1,19,67*,/,18,20,21,18,17
Cc1ccccc1/C(N)=N/OC(=O)c1cccs1,74*,6,33,46,-8,56*,55*,84*,80*,62*
O=C1c2ccccc2C(=O)C12OC2c1cccc2ccccc12 (stereo not given),87*,93*,53*,0,4,72*,88*,78*,3,10
CCOC(=O)c1ccc(N/C=C/C(=O)c2ccc(OC)c(OC)c2)cc1,-18,-342,-3,-6,0,/,/,/,/,/
O=C1C(C=Nc2ccccc2O)=C(O)c2ccccc21,96*,45*,95*,5,17*,88*,95*,100*,95*,96*
COc1cc(-c2nc(-c3ccccn3)no2)cc(OC)c1OC,-6,-5,-8,-7,0,/,/,/,/,/
O=c1cc(-c2cccs2)oc2ccc(Cl)cc12,55*,-93,34,50*,-3,25,27,51*,46,18
CCOC(=O)C1(Cc2ccccc2Cl)CCN(C(=O)c2cc(C)on2)CC1,-18,24,-9,-16,6,/,/,/,/,/
N#C/C(=C(/O)C(Cl)(Cl)Cl)c1nc2ccccc2[nH]1,96*,29,87*,75*,2,90*,90*,100*,91*,55*
CSc1ccc(/C=C/C(=O)c2ccc(O)cc2)cc1,81*,-173,74*,34,1,69*,64*,42,23,50
SMILES,SENP6 block,SENP8 block-1,SENP8 block-2,SENP7 block,HSP90 inh,SENP8 conf,SENP6 conf,SENP7 confirm,Casp3 SENP sel,SENP luc ctr
COC(=O)C[C@H]1C=C[C@@H](NC(=O)NC2CCCCC2)[C@@H](CO)O1,/,14,/,/,/,/,/,/,/,/
CC(=O)OCCCNc1cc(Sc2ccc(Cl)cc2)c2nonc2c1[N+](=O)[O-],/,17,/,/,-5,/,/,/,/,/
C=CCOc1ccc(/C=C/C(=O)OCC(=O)NC2CCCCCCC2)cc1,-5,-1,-4,6,1,/,/,/,/,/
O=C(Nc1ccc2c(c1)OCO2)c1ccc(Br)o1,65*,10,58*,7,-4,10,65*,90*,82*,67*
COc1ccc(N(C)S(=O)(=O)c2c(C)noc2C)c(OC)c1,3,0,2,-2,-1,/,/,/,/,/
O=C(NCc1n[nH]c(=S)n1-c1ccccc1)c1ccc(S(=O)(=O)N2CCCCC2)cc1,-5,11,-3,3,3,/,/,/,/,/
O=C1CCOc2cc(OCc3ccccc3)ccc21,94*,8,88*,95*,6,94*,94*,101*,94*,93*
Cc1ccc(-c2cc(C(=O)Nc3cccnc3)[nH]n2)c(O)c1C,98*,24,93*,95*,-1,96*,97*,101*,90*,96*
COc1ccc(-c2nc(-c3ccc(Br)cc3)no2)c(OC)c1,-6,4,-5,48,-8,/,/,/,/,/
CCOC(=O)CSc1nc2sccc2c(=O)[nH]1,-5,12,3,1,1,/,/,/,/,/
Cn1c(=O)cc(SCC(=O)NCCC2=CCCCC2)c2ccc(Cl)cc21,-1,14,0,6,0,/,/,/,/,/
O=C(C(Sc1ccccc1)c1ccccc1)N1CCN(c2ccccc2F)CC1 (stereo not given),-8,12,-12,-7,3,/,/,/,/,/
CCOc1ccc2oc(C(=O)Nc3ccc(N4CCOCC4)cc3)c(C)c2c1,3,-24,-1,2,2,/,/,/,/,/

# From PubChem BioAssay
